Where “and” joins values, the source holds several entries; their conditions need not be identical. Equal values may be shown once. Hit rate of the full screen: of about 5,500 compounds, about 2,000 (36%) were called active. Inconclusive results (about 18%) are left out. No stated cut-off is given here; in the data, active means normalized growth mostly below about 0.91 (no sharp cut-off); inconclusive means no clear call, values can overlap the other calls; inactive means mostly above about 0.92. The list shows a part of the results.
Test: chemical genetic growth profiling, strain panel (AID 1159580);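 further: tested at 20 µM; growth read once vehicle control cultures reached saturation at 30 °C; 1 = growth at the plate median or of vehicle wells; lower values mean less growth of the strain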
Conditions: S. cerevisiae deletion strains, growth OD

Measured: normalized growth

CCCCOC(=O)c1ccccc1C(=O)OCCCC
inactive: locus YAL013W, strain DEP1, active compounds read low 0.988 | locus YAL021C, strain ccr4, active compounds read low 0.979 | locus YAL026C, strain drs2, active compounds read low 0.989 | locus YAL030W, strain snc1, active compounds read low 0.979 | locus YBL061C, strain skt5, active compounds read low 0.986 | locus YBR009C, strain hhf1, active compounds read low 0.968 | locus YBR021W, strain FUR4, active compounds read low 0.955 | locus YBR023C, strain chs3, active compounds read low 0.98 | locus YBR171W, strain sec66, active compounds read low 0.959 | locus YBR229C, strain ROT2, active compounds read low 0.981 | locus YBR231C, strain swc5, active compounds read low 0.983 | locus YBR279W, strain paf1, active compounds read low 0.994 | locus YCL011C, strain gbp2, active compounds read low 0.979 | locus YCL016C, strain dcc1, active compounds read low 0.985 | locus YCL029C, strain bik1, active compounds read low 0.976 | locus YCL061C, strain MRC1, active compounds read low 0.984 | locus YCL069W, strain vba3, active compounds read low 0.985 | locus YCR088W, strain abp1, active compounds read low 0.98 | locus YDL005C, strain med2, active compounds read low 0.97 | locus YDL035C, strain GPR1, active compounds read low 0.986 | locus YDL040C, strain nat1, active compounds read low 0.985 | locus YDL074C, strain BRE1, active compounds read low 0.984 | locus YDL101C, strain DUN1, active compounds read low 0.986 | locus YDL134C, strain PPH21, active compounds read low 0.988 | locus YDL185W, strain tfp1, active compounds read low 0.961 | locus YDL192W, strain arf1, active compounds read low 0.983 | locus YDR001C, strain nth1, active compounds read low 0.984 | locus YDR069C, strain doa4, active compounds read low 0.983 | locus YDR101C, strain arx1, active compounds read low 0.984 | locus YDR137W, strain rgp1, active compounds read low 0.905 | locus YDR150W, strain NUM1, active compounds read low 0.989 | locus YDR159W, strain sac3, active compounds read low 0.993 | locus YDR162C, strain NBP2, active compounds read low 0.976 | locus YDR195W, strain ref2 1.07 | locus YDR297W, strain sur2, active compounds read low 0.984 | locus YDR318W, strain mcm21, active compounds read low 0.979 | locus YDR334W, strain swr1, active compounds read low 0.991 | locus YDR335W, strain msn5, active compounds read low 0.992 | locus YDR388W, active compounds read low 0.961 | locus YDR392W, strain spt3, active compounds read low 0.941 | locus YDR502C, strain sam2, active compounds read low 0.977 | locus YEL003W, strain gim4, active compounds read low 0.987 | locus YEL037C, strain rad23, active compounds read low 0.992 | locus YEL061C, strain CIN8 (second series), active compounds read low 0.989 | locus YEL061C, strain CIN8, active compounds read low 0.992 | locus YER015W, strain faa2, active compounds read low 0.986 | locus YER016W, strain bim1, active compounds read low 0.986 | locus YER110C, active compounds read low 0.974 | locus YER111C, strain swi4, active compounds read low 0.999 | locus YER155C, strain BEM2 (second series), active compounds read low 0.968 | locus YER155C, strain BEM2, active compounds read low 0.98 | locus YER167W, strain BCK2, active compounds read low 0.981 | locus YFR010W, strain ubp6, active compounds read low 0.998 | locus YGL078C, strain dbp3, active compounds read low 0.982 | locus YGL086W, strain mad1, active compounds read low 0.98 | locus YGL167C, strain pmr1, active compounds read low 0.957 | locus YGL173C, strain kem1, active compounds read low 0.98 | locus YGL227W, strain vid30, active compounds read low 0.984 | locus YGL240W, strain doc1, active compounds read low 0.973 | locus YGL248W, strain PDE1, active compounds read low 0.976 | locus YGL253W, strain hxk2, active compounds read low 0.987 | locus YGR078C, strain PAC10, active compounds read low 0.981 | locus YGR135W, strain pre9, active compounds read low 0.988 | locus YGR229C, strain SMI1, active compounds read low 0.948 | locus YGR252W, strain gcn5, active compounds read low 0.992 | locus YHR013C, strain ard1, active compounds read low 1.03 | locus YHR027C, strain rpn1, active compounds read low 0.987 | locus YHR030C, strain SLT2, active compounds read low 0.969 | locus YHR079C, strain IRE1 (second series), active compounds read low 0.972 | locus YHR079C, strain IRE1, active compounds read low 0.962 | locus YHR094C, strain hxt1, active compounds read low 0.973 | locus YHR129C, strain ARP1, active compounds read low 0.996 | locus YHR142W, strain chs7, active compounds read low 0.944 | locus YHR200W, strain rpn10, active compounds read low 0.985 | locus YIL066C, strain RNR3, active compounds read low 0.972 | locus YIL073C, strain SPO22, active compounds read low 0.867 | locus YIL125W, strain kgd1, active compounds read low 0.988 | locus YIR030C, strain dcg1, active compounds read low 0.978 | locus YJL092W, strain hpr5, active compounds read low 0.98 | locus YJL095W, strain BCK1 (second series), active compounds read low 0.985 | locus YJL095W, strain BCK1, active compounds read low 0.979 and 0.96 | locus YJL115W, strain asf1, active compounds read low 0.988 | locus YJL129C, strain trk1, active compounds read low 0.886 | locus YJL134W, strain LCB3, active compounds read low 0.984 | locus YJL154C, strain vps35, active compounds read low 0.985 | locus YJL164C, strain tpk1, active compounds read low 0.961 | locus YJL166W, strain qcr8, active compounds read low 0.974 | locus YJL168C, strain set2, active compounds read low 0.985 | locus YJL187C, strain SWE1 (second series), active compounds read low 0.968 | locus YJL187C, strain SWE1, active compounds read low 0.983 | locus YJR043C, strain POL32, active compounds read low 0.982
